Data on 68 molecules can be found in publication PMC4552634, “A New Set of Chemical Starting Points with Plasmodium falciparum Transmission-Blocking Potential for Antimalarial Drug Discovery” (PLoS ONE, 2015).

The subject of this test is P. falciparum stage V gametocytes. Details: BacTiter-Glo ATP luminescence viability of purified stage V gametocytes in 384-well plates, per cent inhibition versus DMSO. The conditions noted are these: 48 h, 5 µM, inhibitor.

Read-outs that look alike come from different tables or passages of the source. Out of some 13,000 compounds screened, about 3,200 (25%) showed an effect of 50% or more. The list shows a part of the results.

By % Inhibition is commonly meant the drop in the measured response relative to a control, in per cent. As for `CC(C)Cc1c(O)nc(SCCN2CCOCC2)[nH]c1=O` [TCMDC-125767], the “% Inhibition” value was 17.13%. Same read-out and setting: the result for `CCCC(CNCc1cccc(OC(F)(F)C(F)F)c1)CNc1cc(=O)c2ccccc2[nH]1` (centres unmarked) [TCMDC-139430] reads -8.212%; that for `O=S(=O)(NC1CCC(CN2CCC(c3c[nH]c4ccccc34)CC2)CC1)c1ccc(Cl)c(Cl)c1` (centres unmarked) [TCMDC-140164], 18.4%. The same measure, in the same setting: the result for `CCN(CC)S(=O)(=O)c1ccc(CCOCCCCCNCC(O)c2cc(Cl)c(N)c(Cl)c2)s1` (stereo not drawn) [TCMDC-132091] reads 31.84%; that for `Nc1nc(N)c2c(ccc3nn(Cc4ccccc4)cc32)n1` [TCMDC-137757], -1.825%; that for `Cc1cccc2nc(-c3cccc(-c4ccc(C(=O)N5CCCCC5C(C)O)cc4)c3)[nH]c12` (centres unmarked) [TCMDC-132336], 92.31%.

As to `COc1ccccc1NS(=O)(=O)c1cc(C(=O)Nc2ccc(N3CCOCC3)c(S(=O)(=O)Nc3ccccc3Cl)c2)ccc1Cl` [TCMDC-125591], the “% Inhibition” value turned out to be 13%. The same measure, in the same setting: next, `Cc1cccc2[nH]c(-c3cccc(-c4cccc(NC(=O)c5csnn5)c4)c3)nc12` [TCMDC-136904]: 82.61%. On to `O=C(NCCN1CCCC1)c1cccc(Nc2nccc(Nc3ccc(Oc4ccccc4)cc3)n2)c1` [TCMDC-138602], for which the “% Inhibition” value amounted to -15.16%. On to `CC(=O)Nc1ccc(OCCN(Cc2ccccc2C(F)(F)F)c2ccc(C#N)c(C(F)(F)F)c2)c(Cl)c1` [TCMDC-132790], for which the “% Inhibition” value amounted to 76.06%. As to `CC(C)COc1ccc(C(O)C(CN2CCCCC2)c2ccccc2)cc1` (centres unmarked) [TCMDC-124253], the “% Inhibition” value is recorded as 31.95%. With `CC1(C)N=C(N)N=C(N)N1OCCCOc1cc(Cl)cc(Cl)c1` [TCMDC-131790], the “% Inhibition” value was 16.66%. Same read-out and setting: next, `CN1CCC(c2ccc(NC(=O)c3ccc(-c4cccc(C(F)(F)F)c4)o3)cc2)CC1` [TCMDC-134195]: 6.508%; `c1ccc(COc2ccc(Nc3ncnc4cnc(-c5ccc(CNc6cccnc6)o5)cc34)cc2)cc1` [TCMDC-137776]: 19.44%; `O=C(NC(CCCN1CCC(c2ccccc2)CC1)c1ccc(Cl)c(Cl)c1)c1cc(C(F)(F)F)cc(C(F)(F)F)c1` (centres unmarked) [TCMDC-141900]: 23.85%. On the same count and under the same terms, next, `O=C(NC(Nc1ccc([N+](=O)[O-])cc1)C(Cl)(Cl)Cl)c1ccc(Cl)cc1` (centres unmarked) [TCMDC-125818]: 63.58%; `CC(C)(C)c1ccc(C(=O)Nc2cccc(Nc3c(C(=O)NCc4cccc(C(F)(F)F)c4)cnc4c(O)cccc34)c2)cc1.O=C(O)C(F)(F)F` [TCMDC-139610]: 57.39%. In the case of `CCCCCC1c2[nH]c3ccccc3c2CCN1C(=O)OCc1ccccc1` (stereo not drawn) [TCMDC-134554], the “% Inhibition” value is recorded as -7.791%.

As for `C=C[C@H]1CN2CC[C@H]1C[C@H]2[C@H](O)c1ccnc2ccc(OC)cc12` [TCMDC-123484], the “% Inhibition” value (% Inhibition) is on record as -1.615%. Regarding `O=C(N1CCN(c2cccc(C(F)(F)F)c2)CC1)C(Cl)(Cl)Cl` [TCMDC-125655], the “% Inhibition” value is listed as -5.728%. On to `CN(C(=O)/C=C/c1cc(C(F)(F)F)ccc1F)C1CCN(CCCCCNC(=O)/C=C/c2ccc(Cl)c(Cl)c2)CC1` [TCMDC-139991], for which the “% Inhibition” value was determined as -46.39%. Still for that read-out and setting: next, `CCn1ccc2c(N3CCCS3(=O)=O)cc(C(=O)N[C@@H](Cc3ccccc3)[C@H](O)CNC(C)(C)CCCC(C)C)cc21` [TCMDC-135312]: 65.79%. Same read-out and setting: next, `COc1ccc(Cl)cc1S(=O)(=O)Nc1cccc(CCN2CCC(N3CCCCC3)CC2)c1` [TCMDC-134076]: 49.77%. Regarding `CCc1cn2c3c(cc(C(=O)N[C@@H](Cc4ccccc4)[C@H](O)CNC(C)C)cc13)N(C)S(=O)(=O)C2` [TCMDC-135401], the “% Inhibition” value is given as -18.09%.

Turning to `COc1ccc2nccc([C@@H](O)CN3CCC(NCCOc4ccc(F)cc4[N+](=O)[O-])CC3)c2c1` [TCMDC-140659], the “% Inhibition” value was found to be -1.987%.

Consider `COc1ccc(F)cc1-c1ccc(C(=O)N2CCCN(c3ccc(C(F)(F)F)cn3)CC2)cc1` [TCMDC-133384], for which the “% Inhibition” value was found to be -50.34%.

Consider `Oc1ccc(Cl)cc1CN1CCC(CCOC(c2ccccc2)c2ccc(Cl)cc2)CC1` (stereo not drawn) [TCMDC-136035], for which the “% Inhibition” value came out at 13.31%. Still for that read-out and setting: next, `N#Cc1c(-c2ccccc2)cn2c1[nH]c(=O)c1ccccc12` [TCMDC-124997]: 14.43%. Consider `COc1ccc(OCC(=O)Nc2cc(-c3nc4ccccc4[nH]3)ccc2Cl)cc1` [TCMDC-125425], for which the “% Inhibition” value is given as -8.801%. Still for that read-out and setting: next, `O=C(Nc1ccc(F)cc1)NC1CCN(c2ccnc3cc(Cl)ccc23)C1` (centres unmarked) [TCMDC-133407]: -45.03%. With `C[C@H](Cc1ccc(OCCCCCCOc2ccccc2)cc1)NC[C@@H](O)c1cc(Br)no1` [TCMDC-131567], the “% Inhibition” value is on record as 65.38%. Still for that read-out and setting: the result for `CC(=O)Oc1c(Br)c(C)nc(C)c1-c1ccc(Oc2ccc(OC(F)(F)F)cc2)cc1` [TCMDC-137383] reads 72.41%; that for `CO[C@@H]1C[C@@H](C(=O)Nc2ccccc2)N(c2ccc(C#N)c3ccccc23)C1` [TCMDC-135413], 86.31%; that for `CC[C@H]1CN2CCc3c([nH]c4ccccc34)[C@@H]2C[C@@H]1CC1c2cc(OC)c(OC)cc2CCN1C` (stereo partly drawn) [TCMDC-142011], -85.21%. As for `CC(=O)Nc1ccc(C(=O)Nc2cccc(-c3ccc(-c4nc5cc(C(F)(F)F)ccc5[nH]4)s3)c2)cn1` [TCMDC-136825], the “% Inhibition” value is listed as 32.63%.

As for `Cc1cc(C)c2cc(CNCCCNc3nc4ccccc4[nH]3)[nH]c2c1` [TCMDC-140069], the “% Inhibition” value worked out at 42.15%. `COc1ccc(C=CC(=O)NC2CCC(CN3CCC(c4c[nH]c5ccccc45)CC3)CC2)cc1OC` (centres unmarked) [TCMDC-139932]: the “% Inhibition” value was found to be 100.6%. The same measure, in the same setting: the result for `Cc1cc(C)c2oc(-c3cccc(NC(=O)c4ccc([N+](=O)[O-])o4)c3C)nc2c1` [TCMDC-123704] reads 43.1%; that for `O=C(O)/C=C/c1cccc(F)c1F` [TCMDC-124298], -5.397%. Still for that read-out and setting: next, `COc1cc(N(Cc2ccccc2C)S(=O)(=O)Cc2ccccc2[N+](=O)[O-])c(OC)cc1Cl` [TCMDC-141749]: 44.47%. On to `Cc1ccc(C(=O)c2oc3ccc4c(C)cc(=O)oc4c3c2C)cc1` [TCMDC-125583], for which the “% Inhibition” value is on record as -7.355%. As to `CN(C(=O)Cc1ccc(Cl)cc1)C1CCN(CCCCCNC(=O)/C=C/c2ccc(Cl)c(Cl)c2)CC1` [TCMDC-139988], the “% Inhibition” value is listed as -15.24%. As to `CC1CN(c2cc(=O)n(Cc3cccc(NC(=O)Nc4ccc(-c5ccccc5)cc4)c3)cn2)CC(C)N1` (centres unmarked) [TCMDC-133365], the “% Inhibition” value was found to be -7.987%. Still for that read-out and setting: next, `Cn1cc(CN2CCCC(COC(c3ccccc3)c3ccccc3)C2)cn1` (centres unmarked) [TCMDC-136042]: 17.19%; `COc1ccc(Nc2nc(NN=Cc3cc(Br)c(O)cc3O)nc(Nc3ccc([N+](=O)[O-])cc3)n2)cc1` [TCMDC-124181]: 28.04%. Still for that read-out and setting: next, `COc1ccc(CNCCCCCCCNCc2ccc(Cl)c(Cl)c2)cc1Cl` [TCMDC-140366]: 13.21%. On the same count and under the same terms, next, `Cc1ccc(N2C(N)=NC(N)=NC2c2ccccc2)cc1` (stereo not drawn) [TCMDC-123675]: 47.57%. `Oc1cccc2ccc(Nc3ccccn3)nc12` [TCMDC-125567]: the “% Inhibition” value is reported as 43.59%. For `CN(C)CCCOc1ccc(CCNCc2cccc(Oc3ccc(Cl)cc3)c2)cc1` [TCMDC-140092], the “% Inhibition” value is 79.59%. Consider `O=C(Nc1cccc(-c2nn3ccccc3c2-c2ccnc(Nc3ccc(Cc4ccncc4)cc3)n2)c1)c1c(F)cccc1F` [TCMDC-135845], for which the “% Inhibition” value is -48.11%. For `CC(C)(C)[C@@H](Nc1ccc(C#N)c2ccccc12)C(=O)NC1(Cc2ccc(O)c(Br)c2)CCCC1` [TCMDC-136784], the “% Inhibition” value is reported as 27.12%. The same measure, in the same setting: next, `Cc1cc(OCCCN2CCC(NS(=O)(=O)c3ccc(Cl)c(Cl)c3)CC2)c2ccccc2n1` [TCMDC-136278]: -51.1%; `CCN(CCNS(C)(=O)=O)c1ccc(N)c(C)c1` [TCMDC-125836]: 123.9%; `CC(C)c1ccc(NC(=O)c2ccc(CN3CCCN(Cc4cccc(Cl)c4)CC3)cc2)cc1` [TCMDC-136418]: 3.705%.

For `CC(C)C1=NCc2ccc([N+](=O)[O-])cc2C(=O)N1` [TCMDC-131785], the “% Inhibition” value was -3.925%. In the case of `COc1ccccc1NC(=O)Nc1cccc(-c2ccc(-c3nc4cccc(C)c4[nH]3)s2)c1` [TCMDC-133200], the “% Inhibition” value is listed as 0.164%. `O=C(Nc1ccc2c(c1)OCCO2)c1cc(-c2cccnc2)nc2ccc(Cl)cc12` [TCMDC-124362]: the “% Inhibition” value was found to be -23.33%. For `N#Cc1ccc(CN2CCCN(Cc3cccc(NC(=O)c4cc5ccccc5s4)c3)CC2)cc1` [TCMDC-141866], the “% Inhibition” value is given as -28.76%. Regarding `CC(C)N1CCC(Oc2ccc(CN3CCN(C(c4ccccc4)c4ccc(Cl)cc4)CC3)cc2)CC1` (centres unmarked) [TCMDC-132411], the “% Inhibition” value was determined as 68.21%. In the case of `COc1ccc2nccc([C@@H](O)CN3CCC(NCC(O)Cc4ccccc4)CC3)c2c1` (some centres unmarked) [TCMDC-140702], the “% Inhibition” value was 11.24%. Same read-out and setting: next, `Oc1c(C=Nn2cnnc2)sc2ccccc12` [TCMDC-125759]: -2.761%. Same read-out and setting: next, `COC(=O)Cc1ccc(N)c2ccccc12` [TCMDC-139173]: -43.46%; `CCCC(C)Nc1nc(C)cc(N[C@@H](Cc2ccccc2)C(=O)NCCOc2ccccc2)n1` (stereo partly drawn) [TCMDC-134765]: -43.65%; `O=C(Nc1cccc(-c2cccc(-c3nc4ccc(C(F)(F)F)cc4[nH]3)c2)c1)c1cccnc1` [TCMDC-136925]: -23.9%. With `CC(=O)c1ccc(NC(=O)C2c3ccccc3C(=O)N(CC(C)C)C2c2cccs2)cc1` (centres unmarked) [TCMDC-124757], the “% Inhibition” value was determined as 58.39%. `CC1CN(Cc2ccc(-c3ccc(-c4nc5ccc(F)cc5[nH]4)s3)cc2)CC(C)O1` (centres unmarked) [TCMDC-133819]: the “% Inhibition” value is recorded as 9.471%. In the case of `Cc1ccc(NC(=O)Nc2ccc(I)c(OCCN(C)C)c2)cc1Cl` [TCMDC-139122], the “% Inhibition” value is -20.44%. The same measure, in the same setting: the result for `COc1ccc(-c2cc(-c3ccc(S(C)(=O)=O)cc3)cnc2N)cn1` [TCMDC-133351] reads 104.2%.
